The conditions of assay [1]: Ebola virus entry assay, green fluorescence channel.
The conditions of assay [2]: Ebola virus entry assay, blue channel fluorescence.
The conditions of assay [3]: Ebola virus entry assay, ratio channel.
The conditions of assay [4]: Ebola virus entry assay, green channel fluorescence.
The conditions of assay [5]: Ebola virus entry assay, reporter ratio channel; Channel type: primary.
For assay [6] the following is noted: Ebola virus entry assay, blue channel (ratio component).

The source of these data is PubChem BioAssay (NCATS).

Unmarked numbers belong to inactive results. For part of these data: Measured potencies and affinities stand elsewhere. Active and inactive are the calls of the source. The rule behind the calls is not given here. Peptide text beside a SMILES is read from it.
Throughout, for efficacy: 0% is about no effect.

For `Nc1c(CC(=O)O)cccc1C(=O)c1ccc(Br)cc1`, the efficacy in assay [1] was 18.5%. In addition, the compound was classed as inactive in assay [2], in assay [3], in assay [4], in assay [5] and in assay [6].

On to `COc1ccc(CN(CCN(C)C)c2ncccn2)cc1`, for which the efficacy in assay [1] was -18%. The outcome in assay [2], in assay [3], in assay [4], in assay [5] and in assay [6] was inactive.

Regarding `Cc1ccc(/C=N/n2c(-c3ccccc3)csc2=S)cc1`, the efficacy in assay [1] is 32.3%. Further, the compound was called inactive in assay [2], in assay [3], in assay [4], in assay [5] and in assay [6].

Take `N[C@@H](CSCCCO)C(=O)O`: the efficacy in assay [1] was 25.1%. Moreover, the outcome in assay [2], in assay [3], in assay [4], in assay [5] and in assay [6] was inactive.

Regarding `CCC1NC(=O)c2cc(S(N)(=O)=O)c(Cl)cc2N1` (centres undefined), in assay [1], the efficacy is -10.3%. Moreover, the compound was classed as inactive in assay [2], in assay [3], in assay [4], in assay [5] and in assay [6].

On to `C[N+](C)(C)CC[N+]1(C)Cc2c(Cl)c(Cl)c(Cl)c(Cl)c2C1`, for which the efficacy in assay [1] is 13.2%. Also, the result in assay [2], in assay [3], in assay [4], in assay [5] and in assay [6] was inactive.

As to `Cc1[nH]c(C)c(Cl)c(=O)c1Cl`, the efficacy in assay [1] was 22.5%. Besides, the outcome in assay [2], in assay [3], in assay [4], in assay [5] and in assay [6] was inactive.

On to `NC(=O)CCCCC1CCSS1` (centres undefined), for which the efficacy in assay [1] was 19.1%. In addition, the call in assay [2], in assay [3], in assay [4], in assay [5] and in assay [6] was inactive.

For `O=C(O)CCC(=O)OC[C@@H](NC(=O)C(Cl)Cl)[C@H](O)c1ccc([N+](=O)[O-])cc1`, the efficacy in assay [1] is 19.1%. The compound was classed as inactive in assay [2], in assay [3], in assay [4], in assay [5] and in assay [6].

On to `CCN(CC)CC(=O)OCC(=O)[C@@]1(O)CC[C@H]2[C@@H]3CCC4=CC(=O)CC[C@]4(C)[C@H]3[C@@H](O)C[C@@]21C`, for which the efficacy in assay [1] was 17.3%. Besides, the result in assay [2], in assay [3], in assay [4], in assay [5] and in assay [6] was inactive.

As to `Cc1ncc(COP(=O)(O)O)c(C=O)c1O`, the efficacy in assay [1] was -34.1%. For the same compound, the result in assay [2], in assay [3], in assay [4], in assay [5] and in assay [6] was inactive.

Regarding `C/C=C/C(=O)N(CC)c1ccccc1C`, in assay [1], the efficacy is 23.4%. Moreover, the compound was classed as inactive in assay [2], in assay [3], in assay [4], in assay [5] and in assay [6].

As to `Cc1sccc1Br`, the efficacy in assay [1] was -12.3%. Moreover, the result in assay [2], in assay [3], in assay [4], in assay [5] and in assay [6] was inactive.

Take `CCOC(=O)NNc1nncc2ccccc12`: the efficacy in assay [1] is -15.2%. In addition, the outcome in assay [2], in assay [3], in assay [4], in assay [5] and in assay [6] was inactive.

For the compound `CCC(=O)c1ccc(O)cc1`, the efficacy in assay [1] is -30%. For the same compound, the compound was called inactive in assay [2], in assay [3], in assay [4], in assay [5] and in assay [6].

As for `CCNC(=O)NCc1cccc(Cl)c1`, in assay [1], the efficacy was 7%. Moreover, the outcome in assay [2], in assay [3], in assay [4], in assay [5] and in assay [6] was inactive.

With `CCCCC1(COC(=O)CCC(=O)O)C(=O)N(c2ccccc2)N(c2ccccc2)C1=O`, the efficacy in assay [1] was -12.3%. The result in assay [2], in assay [3], in assay [4], in assay [5] and in assay [6] was inactive.

With `O=c1ccc2ccccc2o1`, the efficacy in assay [1] is 11.1%. For the same compound, the call in assay [2], in assay [3], in assay [4], in assay [5] and in assay [6] was inactive.

For the compound `O=C(O)Cc1ccc2c(c1)C(=O)c1ccccc1CO2`, the efficacy in assay [1] is 17%. For the same compound, the call in assay [2], in assay [3], in assay [4], in assay [5] and in assay [6] was inactive.

Consider `CCn1cc(C(=O)O)c(=O)c2cc(F)c(N3CCN(C)CC3)cc21`, for which the efficacy in assay [1] was -16.7%. In addition, the result in assay [2], in assay [3], in assay [4], in assay [5] and in assay [6] was inactive.

With `C[C@]12CCC(=O)C=C1CC[C@@H]1[C@@H]2C(=O)C[C@@]2(C)[C@H]1CC[C@]2(O)C(=O)CO`, in assay [1], the efficacy was 28.7%. Moreover, the compound was classed as inactive in assay [2], in assay [3], in assay [4], in assay [5] and in assay [6].

As to `CC(=O)O[C@H]1C[C@@H]2CC[C@@H]3[C@H](CC[C@@]4(C)[C@H]3C[C@H]([N+]3(C)CCCCC3)[C@@H]4OC(C)=O)[C@@]2(C)C[C@@H]1N1CCCCC1`, in assay [1], the efficacy is -18%. Also, the call in assay [2], in assay [3], in assay [4], in assay [5] and in assay [6] was inactive.

With `NS(=O)(=O)c1cc2c(cc1Cl)NCNS2(=O)=O`, in assay [1], the efficacy is 14.8%. Moreover, the outcome in assay [2], in assay [3], in assay [4], in assay [5] and in assay [6] was inactive.

On to `CO/N=C(\C(=O)O)c1csc(NC(=O)CCl)n1`, for which, in assay [1], the efficacy was 7.58%. In addition, the compound was classed as inactive in assay [2], in assay [3], in assay [4], in assay [5] and in assay [6].

As for `CC(C)Cn1cnc2c1c(=O)n(C)c(=O)n2C`, in assay [1], the efficacy is -27.1%. Moreover, the result in assay [2], in assay [3], in assay [4], in assay [5] and in assay [6] was inactive.

Turning to `O=C1CC2(CCCC2)CC(=O)N1CCNCC1COc2ccccc2O1` (centres undefined), in assay [1], the efficacy is 16.2%. Further, the call in assay [2], in assay [3], in assay [4], in assay [5] and in assay [6] was inactive.

For orientation: AC50 means the concentration at which the activity in the assay is half-maximal. For `O=C(NOCC1CC1)c1ccc(F)c(F)c1Nc1ccc(I)cc1Cl`, in assay [1], the efficacy is 18.5%. In addition, the AC50 was 7.94 µM (active) in assay [2], 15.8 µM (active) in assay [3] and 15.8 µM (active) in assay [5]. For the same compound, the outcome in assay [4] and in assay [6] was inactive.

On to `N=C(N)c1ccc(OCCCOc2ccc(C(=N)N)cc2)cc1`, for which the efficacy in assay [1] was 14.7%. The call in assay [2], in assay [3], in assay [4], in assay [5] and in assay [6] was inactive.

In the case of `CC(=O)N[C@@H](CO)C(=O)N[C@@H](CC(=O)O)C(=O)N[C@@H](CCCCN)C(=O)N1CCC[C@H]1C(=O)O` (Ac-SDKP-OH), the efficacy in assay [1] was 17.5%. In addition, the result in assay [2], in assay [3], in assay [4], in assay [5] and in assay [6] was inactive.
